# Assay outcomes (PubChem BioAssay)
# Sampled rows, rich in hits. Any-hit rate of the full collection: about 4.3%.
# dFosB act: activators of delta FosB homodimer, primary screen, biochemical, fluorescence polarization, TAMRA-CDK5 oligo, single point; 0.99% of 340,000 active; activation, % at 25 µM; purified delta FosB; percent of positive-control signal above neutral wells; AID 493131, 2011;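 active means mean activation above about 17%, with every replicate also reaching it, limit read from the data, passing the limit was not always enough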
# Target sequence (P13346 whole entry, looked up): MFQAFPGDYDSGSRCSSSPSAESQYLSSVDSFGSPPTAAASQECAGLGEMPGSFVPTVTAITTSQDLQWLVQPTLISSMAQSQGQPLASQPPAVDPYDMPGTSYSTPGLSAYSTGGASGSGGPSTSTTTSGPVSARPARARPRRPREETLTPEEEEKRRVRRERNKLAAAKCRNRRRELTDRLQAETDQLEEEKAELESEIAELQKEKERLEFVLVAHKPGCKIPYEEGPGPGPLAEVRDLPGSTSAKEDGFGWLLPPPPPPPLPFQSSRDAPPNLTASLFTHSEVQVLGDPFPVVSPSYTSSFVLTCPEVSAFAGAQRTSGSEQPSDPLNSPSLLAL
# GRIN3A LBD mod: binders of NR3A ligand-binding domain, primary screen, biophysical, differential scanning fluorimetry, uHTS | Glutamate receptor ionotropic, NMDA 3A (GRIN3A) ligand-binding domain | NR3A LBD differential scanning fluorimetry, Tm shift; 0% = protein alone, 100% = glycine-bound protein | Tm shift relative to glycine control, % at 25 µM | 2.5% of 340,000 active;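 active means melting temperature shift of at least 10% of the positive control shift, at one fixed dose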
# UBC13 inh: UBC13 polyubiquitin chain formation inhibitors, primary screen, biochemical, TR-FRET, uHTS | 0.47% of 330,000 active | inhibition, % at 20 µM; in the data active means inhibition above about 45%, passing the limit was not always enough
# NALP1 inh: NALP1 inflammasome inhibitors in reconstituted yeast, colorimetric, S. cerevisiae, triplicate retest. 0.61% of 280,000 active. inhibition, % at 10 µM. S. cerevisiae NALP1/ASC/caspase-1 growth, X-gal OD620, 72 h; in the data active means inhibition mostly above about 24%, no sharp cut-off; inactive means mostly below about 32%
# CR mimetic SO: reduction of superoxide in aged yeast, primary screen, HTS; S. cerevisiae aged cells, superoxide DHE fluorescence; hits give low values; superoxide response (% of plate mean), % at 10 µM; 0.18% of 330,000 active; AID 2690, 2010;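 active means superoxide response under a set limit, about three screen SD below normal, cut at about 65% in these data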;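 further: yeast aged for seven days with compound at 30 °C before DHE staining; 100% = average MFI of all compound-treated wells on the plate with controls excluded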
# CR mimetic CP: superoxide lowering in aged yeast cells, confirmation, cherry picked compounds. shares compounds with CR mimetic SO. S. cerevisiae aging, superoxide DHE fluorescence; hits give low values. superoxide response (% of plate), % at 10 µM. 1% of 850 active. AID 434994, 2010;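 active means superoxide signal below 65% of the plate average of sample wells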;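 further: cells aged with compound for 7 days at 30 degrees C before staining; 100% equals mean DHE fluorescence of all compound wells on the plate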
# DHE counter: DHE quenching or ROS scavenging interference in aged yeast, artefact control for yeast caloric restriction mimetic project, S. cerevisiae BY4741, flow cytometry; shares compounds with CR mimetic SO; DHE fluorescence; hits give low values; fluorescence response, % at 10 µM; 850 tested, under 10 active; AID 435000, 2010;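 active means fluorescence response below 15%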;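 further: percent of the mean fluorescence averaged over all compound wells on the plate; lower means stronger quenching of DHE signal or ROS scavenging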
# * marks the source's active call; other numbers are inactive results; . = no result given.
SMILES,dFosB act,GRIN3A LBD mod,UBC13 inh,NALP1 inh,CR mimetic SO,CR mimetic CP,DHE counter
Cc1ccc(C(=O)Nc2ccccc2Sc2ccccc2)cc1,2.4,-0.1,10.8,35.0,100.9,.,.
CC(C)CCC(CCNCc1ccccn1)c1ccc(Cl)cc1 (configuration not stated),-1.4,-2.0,27.6,27.8,48.0*,106.6,108.9
CCN(CC)S(=O)(=O)c1cc(OC)c(Cl)cc1Cl,0.3,1.4,-3.7,21.1,58.5*,98.3,100.9
CC(C)Cn1c(N)c(C(=O)COC(=O)C2Cc3ccccc3CN2S(C)(=O)=O)c(=O)n(C)c1=O (configuration not stated),-7.3,-2.2,-10.3,.,108.2,.,.
CCN1C(=O)/C(=C\N(C)C)S/C1=N\S(=O)(=O)c1ccc(C)cc1,4.1,2.1,-4.7,-19.7,100.6,.,.
Cc1ccc(NC(=O)Nc2ccc3c(c2)nc(C)n3C)cc1,3.1,-6.3,5.5,-17.6,100.2,.,.
Cc1ccc(S(=O)(=O)N(C)c2ccc(N)cc2)cc1,3.9,-0.4,-5.2,13.4,92.5,107.4,103.7
Cc1cc2ccccn2c1C(=O)c1ccccc1F,-1.8,-0.9,3.0,18.2,61.5*,97.1,101.5
Cc1ccc(S(=O)(=O)N2CCN(C(=O)COC(=O)c3cncc(Br)c3)CC2)c(C)c1,-7.2,0.4,-5.4,.,107.9,.,.
O=C(CN1CCN(CC(=O)Nc2ccccc2Cl)CC1)NCC1(N2CCOCC2)CCCCC1,-4.4,-1.3,14.6,.,.,.,.
Cc1ccc2c(=O)n3c(nc2c1)C(Cc1ccccc1)NC(=O)c1cc(Cl)ccc1-3 (configuration not stated),.,.,8.4,.,108.0,.,.
NC(=NC(=O)c1ccc(OC(F)(F)F)cc1)c1ccc(C(F)(F)F)cn1,8.9,4.7,-4.3,4.7,62.4*,107.6,120.4
CSC1=NSC2=NC(=O)/C(=C\c3cccs3)C(=N)N12,-0.8,-15.9,.,32.2,92.8,.,.
CC(=O)Nc1ccc(S(=O)(=O)N2CCN(S(=O)(=O)c3ccc(F)c(F)c3F)CC2)cc1,-16.3,1.4,1.0,13.0,102.9,.,.
Cc1sc2ccccc2c1CNC[C@H]1O[C@@H](n2cnc(C(N)=O)n2)[C@H](O)[C@@H]1O,-6.8,0.3,.,.,.,.,.
COc1ccccc1Cc1nc(-c2ccncc2)no1,-8.1,-13.2,4.7,-1.4,100.1,.,.
Cc1ccc(C)c(-n2c(-c3ccc(Br)cc3)csc2=NC(=O)c2ccccc2F)c1,-6.2,-0.3,38.6,-2.1,52.9*,106.1,90.5
CCOc1c2ccccc2nn1CCO,-1.5,0.6,-5.6,.,105.1,.,.
CC(c1ccco1)N(C(=O)c1ccccc1NS(=O)(=O)c1ccc(Cl)c([N+](=O)[O-])c1)c1ccccn1 (configuration not stated),-2.8,-1.9,-19.6,38.9,65.1*,97.1,88.4
COC(=O)c1ccccc1NS(=O)(=O)c1ccc(F)cc1,-6.9,-0.3,-8.8,-5.3,126.6,104.3,85.9
COC(=O)CN(c1ccccc1)S(=O)(=O)c1ccccc1,-0.3,0.1,-1.3,-7.0,90.9,100.0,91.4
COc1ccc(NC(=O)N2CCc3ccccc3C2)cc1,1.9,0.7,8.0,2.6,52.4*,101.0,101.7
O=c1c2ccc(Cl)cc2nc(-c2cccc(C(F)(F)F)c2)n1O,-5.8,-6.6,-1.8,1.8,64.8*,87.5,88.6
NC(=O)c1ccc(NC(=O)COC(=O)c2ccccc2Nc2ccccc2)cc1,12.1,3.2,-1.1,11.3,56.1*,95.9,97.8
CC(=O)Nc1ccc(NC(=O)COC(=O)c2cc(S(=O)(=O)N3CCCC3)ccc2O)cc1,-1.5,-5.5,-15.1,.,61.9*,104.2,100.8
COC(=O)C1=C(C)N(Cc2ccccc2)C(=S)N[C@H]1c1cccc(F)c1,8.0,-33.2,15.3,-8.2,97.4,.,.
Cc1ccc(S(=O)(=O)Nc2c(C)nn(C)c2C)c(C)c1,0.1,.,-3.5,.,115.0,.,.
